This is part of a sample that, as a whole, favours compounds with a hit. Of some 83,000 tested, about 20% had one in any assay.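 Single-dose data. Exposure time 48 hours. Values below 10 considered active.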 Unmarked numbers belong to inactive results. Active and inactive are the calls of the source.
Tested on: NCI-H23 lung
Assay: NCI-60 one-dose screen, 48 h (100 = growth as untreated, 0 = no growth, -100 = all killed)
Conditions: 10 µM
Experimental: Growth inhibition of the NCI-H23 human Non-Small Cell Lung tumor cell line is measured as a screen for anti-cancer activity. Cells are grown in 96 well plates and exposed to the test compound for 48 hours. Compounds are tested at a single concentration, which is 10^-5 M for most compounds. The reported endpoint is percent growth (GI% or GIPRCNT), where numbers from 0 - 100% represent growth inhibition, and numbers from -100% - 0 represent cell death. For example, a value of 40 represents 60% growth inhibition. A value of 0 means no net growth occurred over the course of the experiment. A value of -40 indicates 40% of cells at the beginning of the experiment died by the end of the experiment. A value of -100 means all cells are dead at the end of the experiment.
NCI-60 Human Tumor Cell Lines Screen was performed using the standard one-dose NCI protocol, which is described in more detail at https://dtp.cancer.gov/discovery_development/nci-60/default.htm.
Compounds with GIPRCNT values below 10 were considered active. Activity score was based on GIPRCNT using the following formula: […]
Score is 0 for GIPRCNT values of 100 or above, 50 for GIPRCNT values of 0, and 100 for GIPRCNT values of -100.

Row | SMILES | growth
1 | CC1=C(COCCOC(=O)c2ccc(S(=O)(=O)F)cc2)C2=C(C)C3(CC3)[C@@](C)(O)C(=O)C2=C1 | -85.6% (active)
2 | CC1=C(CCC=NNC(N)=O)C2=C(C)C3(CC3)[C@@](C)(O)C(=O)C2=C1 | -78.2% (active)
3 | C[C@H]1[C@H](OC(=O)CCC(=O)Nc2cnccn2)O[C@@H]2OC3(C)CC[C@H]4[C@H](C)CC[C@@H]1[C@@]24OO3 | 25.9%
4 | O=C(/C=C/c1ccccc1Cl)c1nc2ccccc2n1Cc1ccc(F)cc1 | -78.2% (active)
5 | CC1=C(CCC=O)C2=C(C)C3(CC3)[C@@](C)(O)C(=O)C2=C1 | -86% (active)
6 | O=C([Se]C1C=CCCC1)c1ccc(C(=O)[Se]C2C=CCCC2)s1 (stereo not given) | -74% (active)
7 | N#C[Se]CC(=O)Nc1cccc(C(F)(F)F)c1 | -46.7% (active)
8 | CC(C)N=C([Se])NC(=O)c1cccs1 | -33.4% (active)
9 | O=C(/C=C/c1ccccc1)c1nc2ccccc2n1Cc1ccc(F)cc1 | -45.9% (active)
10 | CCOP(=O)(CC(F)(F)C(F)(F)F)OCC | 50.4%
11 | CC[C@@]12CC(C(=O)OC)=C3Nc4cc5c(cc4[C@@]34CCN(C[C@H]3O[C@H]31)[C@@H]24)[C@@H]1[C@H](O5)[C@@H](O)[C@@]2(CC)CC(C(=O)OC)=C3Nc4cc(OC)ccc4[C@@]34CCN1[C@@H]24 | 1.41% (active)
12 | C#CCCCN(CCNc1ccnc2cc(Cl)ccc12)C(=O)CCC(=O)O[C@@H]1O[C@@H]2OC3(C)CC[C@H]4[C@H](C)CC[C@@H]([C@H]1C)[C@@]24OO3 | 35.7%
13 | C[C@H]1[C@H](OC(=O)CCC(=O)N(CCCc2cn(-c3ccc(C#N)cc3)nn2)CCNc2ccnc3cc(Cl)ccc23)O[C@@H]2OC3(C)CC[C@H]4[C@H](C)CC[C@@H]1[C@@]24OO3 | 47.3%
14 | O=C(/C=C/c1ccc(F)cc1)c1nc2ccccc2n1Cc1ccc(F)cc1 | 14.6%
15 | COC(=O)C[C@](O)(CCCC(C)C)C(=O)O[C@H]1C(OC)=C[C@@]23CCCN2CCc2cc4c(cc2[C@@H]13)OCO4 | -25% (active)
16 | COC(=O)c1ccc(-n2cc(CCCN(CCNc3ccnc4cc(Cl)ccc34)C(=O)CCC(=O)O[C@@H]3O[C@@H]4OC5(C)CC[C@H]6[C@H](C)CC[C@@H]([C@H]3C)[C@@]46OO5)nn2)cc1 | 40.4%
17 | CC1=C2C(=C[C@@](C)(COP(=O)(Oc3ccccc3)Oc3ccccc3)[C@@H]2O)C(=O)[C@@](C)(O)C12CC2 | -84.6% (active)
18 | C[C@H]1[C@@H](Oc2ccc(-c3cn(-c4ccnc5cc(Cl)ccc45)nn3)cc2)O[C@@H]2OC3(C)CC[C@H]4[C@H](C)CC[C@@H]1[C@@]24OO3 | 28.4%
19 | CCOC(=O)C1=C(Nc2ccccc2)C(=O)OC12C(=O)Nc1ccccc12 (stereo not given) | 97.3%
20 | O=C(/C=C/c1ccc(Cl)cc1)c1nc2ccccc2n1Cc1ccc(F)cc1 | 33.4%

Row | SMILES | growth
21 | Cc1ccc2[nH]c(=S)n(-c3ccc(F)cc3)c(=O)c2c1 | 98.7%
22 | O=C(/C=C/c1ccc(Cl)cc1Cl)c1nc2ccccc2n1Cc1ccc(F)cc1 | 47.8%
23 | C[C@H]1[C@H](OC(=O)CCC(=O)N(CCCc2cn(-c3ccc(CN4CCOCC4)cc3)nn2)CCNc2ccnc3cc(Cl)ccc23)O[C@@H]2OC3(C)CC[C@H]4[C@H](C)CC[C@@H]1[C@@]24OO3 | 45.3%
24 | COc1cc(OC)c(/C=C/C(=O)c2nc3ccccc3n2Cc2ccc(F)cc2)c(OC)c1 | 89%
25 | C#CC[Se]C(=O)c1ccc2n[se]nc2c1 | 77%
26 | COP(=O)(CC(F)(F)C(F)(F)F)OC | 41.8%
27 | Cc1c2oc3c(C)ccc(C(=O)N[C@@H]4C(=O)N[C@H](C(C)C)C(=O)N5CCC[C@H]5C(=O)N(C)CC(=O)N(C)[C@@H](C(C)C)C(=O)OC4C)c3nc-2c(C(=O)N[C@@H]2C(=O)N[C@H](C(C)C)C(=O)N3CC(=O)C[C@H]3C(=O)N(C)CC(=O)N(C)[C@@H](C(C)C)C(=O)OC2C)c(N)c1=O (stereo not given in full) | -38.9% (active)
28 | COC(=O)C[C@](O)(CCC(C)C)C(=O)O[C@H]1C(OC)=C[C@@]23CCCN2CCc2cc4c(cc2[C@@H]13)OCO4 | -54.3% (active)
29 | COCCOCCOCCOc1ccc(-n2cc(CCCN(CCNc3ccnc4cc(Cl)ccc34)C(=O)CCC(=O)O[C@@H]3O[C@@H]4OC5(C)CC[C@H]6[C@H](C)CC[C@@H]([C@H]3C)[C@@]46OO5)nn2)cc1 | 47.9%
30 | O=C(/C=C/c1ccco1)c1nc2ccccc2n1Cc1ccc(F)cc1 | 65.2%
31 | O=C(/C=C/c1ccco1)c1nc2ccccc2n1Cc1ccc(Br)cc1 | 27.4%
32 | CC12OOC(C)(OO1)C2CCC(=O)NCCCNc1ccnc2cc(Cl)ccc12 (stereo not given) | 68.8%
33 | CC12OOC(C)(OO1)C2CCC(=O)NCCNc1ccnc2cc(Cl)ccc12 (stereo not given) | 92.6%
34 | COc1cc2cc(C(=O)N3C[C@@H](CCl)c4c3cc(OC(=O)N3CCN(C(=O)CCC(=O)N5CCN(C)CC5)[C@@H]5CSSC[C@@H]53)c3ccccc43)[nH]c2c(OC)c1OC | -93% (active)
35 | CC12CCC3(CCC(=O)NCCCNc4ccnc5cc(Cl)ccc45)[C@@](C)(OO[C@]3(C)O1)O2 | -43.6% (active)
36 | COc1ccc(OC)c(/C=C/C(=O)c2nc3ccccc3n2Cc2ccc(F)cc2)c1 | -49.1% (active)
37 | CC[C@]12C=CCN3CC[C@@]4(c5ccc(OC)cc5N(C)[C@H]4[C@@](O)(C(=O)OC)[C@@H]1OC(=O)CCC[P+](c1ccc(C)cc1)(c1ccc(C)cc1)c1ccc(C)cc1)[C@@H]32 | -90.7% (active)
38 | O=C(/C=C/c1ccc(Br)cc1)c1nc2ccccc2n1Cc1ccc(Br)cc1 | -36.3% (active)
39 | CC[C@]12C=CCN3CC[C@@]4(c5ccc(OC)cc5N(C)[C@H]4[C@@](O)(C(=O)OC)[C@@H]1OC(=O)CCCC[P+](C1CCCCC1)(C1CCCCC1)C1CCCCC1)[C@@H]32 | -9.66% (active)
40 | CCOP(=O)(OCC)C(NC(C)=O)C(=O)SCCN (stereo not given) | 101%
